Data on 52 compounds can be found in ChEMBL document CHEMBL4513216, “Probing the Open Global Health Chemical Diversity Library for Multistage-Active Starting Points for Next-Generation Antimalarials” (ACS Infect Dis, 2020).

The structures appear in SMILES notation. Screen size: about 69,000 compounds; about 8,600 (12%) showed an effect of 50% or more. Many of the other results were omitted from the sample, so strong results are more common in it than they were.

This test deals with Plasmodium berghei. Put plainly: Screen against P. berghei liver stage (PbLuc), transformed with Luciferase, at 10uM. The class given is functional, HepG2. The note with it: tested at 10 uM.
Take `Cc1ccc2c(c1)C1(CCNCC1)CC2N1CCOCC1` (configuration not stated): the INHIBITION amounted to -58.9%. The result for `CCN(Cc1ccoc1)C(=O)C1CCN(C(=O)OC(C)(C)C)C1` (configuration not stated) reads -12.4%; that for `CC(NC(=O)c1cccs1)C(=O)Nc1cccnc1N1CCCCC1` (configuration not stated), -36.3%.

Take `CN(Cc1nc2ccccc2o1)CC1CCCN1c1cccnn1` (configuration not stated): the INHIBITION amounted to 55%. For `Cc1ccc(CN(CCCN2CCOCC2)Cc2cnn(C)c2)o1`, the INHIBITION was 30.15%. For `Cc1nc(C)c2c(n1)CCN(Cc1ccsc1)CC2`, the INHIBITION was -5.08%. As to `CN1CCCCC1CCC(=O)NCCCn1nccc1C1CC1` (configuration not stated), the INHIBITION is given as 47.7%.

For `COc1cc(C(C)=O)ccc1OCC(=O)N(Cc1ccsc1)C1CC1`, the INHIBITION was -16%.

Consider `Cc1nc2c(c(C)c1CC(=O)Nc1ccccc1F)c(=O)[nH]n2C`, for which the INHIBITION was 60.9%. `Cc1noc(C2CCN(C(=O)c3cccs3)CC2)n1`: the INHIBITION is on record as 21%. The result for `Cn1cc(CN2C[C@H]3CCN(C(=O)c4cscn4)C[C@H]3C2)cn1` reads 43.9%. Take `Cc1ccc(NC(=O)N2CC(C(=O)NC(C)C)C3(CCOCC3)C2)cc1` (configuration not stated): the INHIBITION is reported as 80%. The result for `CC(C)c1nc(C(=O)N2C[C@@H]3CC[C@H]2CN(C2CCOCC2)C3)cs1` reads 44.8%.

Regarding `CC(=O)N1CCn2cc(CNC(=O)c3cccn3C)nc2C1`, the INHIBITION was 38.1%.

For the compound `COC(=O)CC(c1cccnc1)c1oc(C)cc(=O)c1O` (configuration not stated), the INHIBITION was -14.8%.

With `COc1ccc(CN(C)[C@@H]2CN(C(=O)c3ccnn3C)C[C@H]2O)cc1`, the INHIBITION is on record as -55%. With `COc1ccc(-c2nnc(C(C)N3CCOCC3)o2)cc1` (configuration not stated), the INHIBITION is listed as 37.5%.

With `Cn1cc(NS(=O)(=O)CCOc2ccc(F)cc2)cn1`, the INHIBITION amounted to -15.29%.

`CCOc1c(F)cccc1C(=O)N(C)CCn1cccn1`: the INHIBITION is given as -27.6%. In the case of `CCn1cc(CNC(=O)C2CCCC2)cn1`, the INHIBITION was found to be 38.3%.

Take `CS(=O)(=O)NCCC(=O)Nc1ccccc1N1CCc2ccccc21`: the INHIBITION was 40.5%. As for `CCNC(=O)[C@@H]1C[C@@H](N)CN1C(=O)c1[nH]c2ccccc2c1CC`, the INHIBITION was 11.5%. For `Cc1nc2cc(F)ccc2cc1C(=O)N1CCN(CC(C)O)CC1` (configuration not stated), the INHIBITION is on record as -11.5%. Turning to `CCOc1cccc(NC(=O)c2cnc(C)cn2)n1`, the INHIBITION is reported as -24.5%.

As for `CS(=O)(=O)N1CCCC(Cc2cnc(Br)cn2)C1` (configuration not stated), the INHIBITION is 26.7%. Then `COCC1CN(CCc2ccc(OC)c(OC)c2)Cc2c1cnn2C` (configuration not stated), with 53.9%. For `NC(=O)CN1CCCC1c1csc(Nc2cnccn2)n1` (configuration not stated), the INHIBITION is 51.5%.

`CCN(CC)Cc1ccc(C(=O)N2CCCCC2Cn2cccn2)o1` (configuration not stated): the INHIBITION is given as 19.5%. For `Cc1nc(CNC(=O)NC(C)c2ccc3c(c2)OCCCO3)cs1` (configuration not stated), the INHIBITION is given as 1.04%. As to `OC1(CN2CCCC2)COCCN(c2ncnc3[nH]cnc23)C1` (configuration not stated), the INHIBITION was found to be 56.1%. Turning to `O=C(NCCN1CCCCCC1=O)c1ccn(-c2ccc(F)cc2)n1`, the INHIBITION is given as 13.3%. With `Cc1cc2nc(SCC(=O)N3CCCC3)n(C(C)C)c(=O)c2[nH]1`, the INHIBITION is -19.7%. Regarding `CC(=O)N1CCC(c2n[nH]c3nccnc23)CC1`, the INHIBITION is 8.53%. Then `COCC1CN(C(=O)c2ccoc2C)Cc2nccn2C1` (configuration not stated), with 35.3%; and `CSCC[C@H](N)C(=O)N1CC(Oc2ccccc2C)C1`, with -13.5%; and `O=C(CC1CC1)N1C[C@@H]2CCN(c3cnccn3)C[C@@H]2C1`, with 15.7%. `NC(=O)C1(CCCc2ccccn2)CCCN(c2ncccn2)C1` (configuration not stated): the INHIBITION is reported as -6.3%. `COCCN1CCCn2cnc(CNC3CCCC3)c2C1`: the INHIBITION was determined as 55.5%. In the case of `Cc1nn(C)c2cn(CC(=O)NC3CCSCC3)nc12`, the INHIBITION was 19.8%.

With `O=C(CN1C=Nc2ccccc2S1(=O)=O)NCc1ccccc1`, the INHIBITION is on record as 7.27%.

Turning to `Cc1nnc(N2CCNCC2)c(C(N)=O)c1C`, the INHIBITION is on record as 41.5%.

With `Cc1cccc(C)c1NC(=O)CN(C)C(C)c1nc(C(C)(C)C)no1` (configuration not stated), the INHIBITION stood at 34.6%. With `COc1ccccc1CC(=O)N1CC[C@H](O)[C@]2(CCCO2)C1`, the INHIBITION was determined as -12.2%. The result for `Cc1ccsc1C(=O)N1Cc2ncn(C)c2C(COCC2CC2)C1` (configuration not stated) reads 11.4%; that for `Cn1nc(C(=O)NCc2cccnc2)c2c1CCS(=O)(=O)C2`, 73.9%; that for `Cn1cc(NC(=O)CCc2ccsc2)ccc1=O`, 59.3%. For `CCN1CC(Oc2ccc(Cl)cc2)=NC(SCC(=O)c2ccccc2)=N1`, the INHIBITION is listed as 55.5%. As for `c1ccc2c(c1)OCCCC2NCc1nnc2n1CCCCC2` (configuration not stated), the INHIBITION amounted to -0.55%.

As for `Cc1cc(C(F)(F)F)nc(C2COCCN2S(C)(=O)=O)n1` (configuration not stated), the INHIBITION is on record as 33.65%.

For `CN(C)C(C)(C)CNCc1cn(C)nc1-c1cccnc1`, the INHIBITION is reported as 23.7%. Regarding `CN1C(=O)CC(C(=O)O)C12CCN(Cc1ccc(Cl)c(Cl)c1)CC2` (configuration not stated), the INHIBITION was 5.46%. In the case of `CCNc1ncc(C(=O)NC(c2ccccc2)c2ccco2)cn1` (configuration not stated), the INHIBITION is given as 33.4%.
